Shown are actives, neighbours in structure and some others; about 3.9% of the full set was active somewhere.
D1 agonist = agonists of human D1 dopamine receptor; AID 504660; activation, % at 2 µM; 360,000 tested, 1% active; P21728; HEK293 T-REx D1 cells, calcium flux, agonist mode; in the data active = activation above about 30%
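Agonism was scored from calcium flux recorded over 180 s (1 read/s) after pintool compound addition, following a 10-cycle baseline. Cells were inducible force-coupled HEK293 TREx D1, plated overnight at 30 C and loaded with no-wash calcium dye.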
USP2a inh = inhibitors of human ubiquitin-specific protease USP2a; USP2 core, Ub-CHOP2 coupled fluorogenic reporter, 485/531; Potency, µM (top dose mostly 38.3 µM), most hits filed as inhibitors; 330,000 tested, 0.01% active; AID 463254
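Cell-free coupled assay: 10nM USP2 core preincubated 30min RT with compound in Tris-HCl pH 8.0/CaCl2/CHAPS buffer, then 25nM Ub-CHOP2 and 25nM reporter substrate; fluorescence (Ex 485/Em 531) read after 60min RT, normalized to NEM inhibition, concentration-response curves fitted.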
Eya2 phos inh = blocks the phosphatase activity of human Eya2 | O00167 | recombinant Eya2, OMFP fluorescence dephosphorylation (OMFP is methylfluorescein phosphate) | Potency, µM (titrated, usually from 76.9 µM), hits mostly inhibitors | 330,000 tested, 0.006% active | AID 488837
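Eya2 protein (added as 0.2 uM solution) was preincubated with compound for 10 min at ambient temperature in 50 mM HEPES pH 7.5, 50 mM NaCl, 5 uM MgCl2, 0.05% BSA, 1 mM DTT. OMFP (added at 50 uM) then reacted 10 min; fluorescence read at 485/525 nm.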
GALK inhibitor = galactokinase (human) inhibition. Purified GALK, Kinase-Glo residual ATP luminescence. 270,000 tested, 0.007% active. P51570. Potency, µM (titrated, usually from 57.5 µM), actives largely listed as inhibitors
Target sequence (P51570 whole entry, looked up): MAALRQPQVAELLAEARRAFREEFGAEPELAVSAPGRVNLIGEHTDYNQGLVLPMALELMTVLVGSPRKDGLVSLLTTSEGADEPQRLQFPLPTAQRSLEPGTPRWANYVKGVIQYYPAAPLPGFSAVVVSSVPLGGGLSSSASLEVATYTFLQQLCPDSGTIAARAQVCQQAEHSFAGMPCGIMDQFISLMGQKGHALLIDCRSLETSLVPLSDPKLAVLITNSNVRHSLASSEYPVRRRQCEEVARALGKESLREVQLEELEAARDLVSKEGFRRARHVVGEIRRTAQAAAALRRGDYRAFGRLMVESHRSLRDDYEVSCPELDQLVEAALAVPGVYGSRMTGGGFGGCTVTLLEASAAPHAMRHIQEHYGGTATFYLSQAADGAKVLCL
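5 nM enzyme, 35 uM ATP, 100 uM galactose, 20 mM HEPES pH8.0, 5 mM MgCl2; 1 h RT; residual ATP by Kinase-Glo Plus luminescence, qHTS format.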
D1 PAM = human D1 dopamine receptor positive modulation | HEK293 TREx D1 cells, calcium flux, dopamine EC20 potentiation | AID 504651 | 360,000 tested, 0.036% active | potentiation, % at 10 µM; in the data active = potentiation above about 30%
D1 antag = antagonists of human D1 dopamine receptor; P21728; HEK293 TREx D1 cells, calcium flux, dopamine EC80; hits give low values; activity change, negative = inhibition, % at 10 µM; 360,000 tested, 3.2% active; AID 504652; in the data active = activity change below about -30%
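Tetracycline-induced HEK293 T-REx cells with force-coupled D1 receptor were loaded with a no-wash calcium dye. Compound was added after a 10 s baseline and read kinetically for 180 s; EC80 dopamine was then added and calcium flux followed another 180 s.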
Hits are given with their value; - = inactive; ? = inconclusive; . = not tested or not shown; ! = a repeat was not active. Unless noted, calls come from the whole dose curve; as a rule, active = well fitted inhibition curve with a large enough effect; inconclusive = small, poorly fitted or top-dose-only effect, or effect the other way; inactive = flat fitted curve, though single readings scatter.

SMILES	D1 agonist	USP2a inh	Eya2 phos inh	GALK inhibitor	D1 PAM	D1 antag
COc1cccc(C(=O)NCC(=O)NCc2cc(=O)n(C)c(=O)n2C)c1	-	-	-	-	-	-36
CN(Cc1ccccc1)S(=O)(=O)c1ccc(OCC(=O)N2CCOCC2)cc1	-	-	-	-	-	-32
COc1ccccc1Cn1c(CNS(=O)(=O)c2ccccc2Cl)nc2cccnc21	-	.	.	.	-	-
COc1ccc(-n2ncc3c(NCc4ccco4)ncnc32)cc1	-	-	-	-	-	-
COCCn1c(-c2ccccc2)nc2oc3cc(OC)ccc3c(=O)c2c1=O	-	-	-	-	-	-
CCOC(=O)c1cnc2ccc(OC)cc2c1NCc1ccccc1	-	-	-	-	-	-
Cc1cc(C)n(CC(=O)c2ccc(Br)cc2)c(=O)c1C#N	-	-	-	-	-	-
C[C@@H](NC(=O)Cn1ccc(NC(=O)OCc2ccccc2)nc1=O)c1cccc2ccccc12	-	-	-	.	-	-33
BrC(=C\c1ccccc1)/C=N/N1CCN(c2ccccn2)CC1	-	-	-	-	-	-31.8
NCC1OC(O[C@H]2[C@H](O)[C@@H](OC3C(O)C(N)CC(N)C3OC3OC(CO)C(O)C(O)C3N)O[C@@H]2CO)C(N)C(O)C1O (some centres not stated)	.	.	-	.	.	.
Clc1ccc(OCCSCc2nc3ccccc3[nH]2)cc1	-	-	-	-	-	-49.1
O=C(Nc1ccc(Br)cc1)c1cccc(N2C(=O)C3C4CCC(C4)C3C2=O)c1 (configuration not stated)	-	-	-	-	-	-39
Cc1ccccc1C(=O)NCc1ccc2c(c1)CCN2C(=O)c1ccccc1	-	.	.	.	-	-40.9
O=c1n(Cc2ccccc2)nc2n1-c1cc(Cl)ccc1OC2	-	.	.	.	-	-
CCn1c2cc(C)sc2c2cnn(Cc3ccccc3F)c(=O)c21	-	.	.	.	-	-
N=c1sccn1CC(=O)Nc1cc(S(=O)(=O)N2CCCCC2)ccc1Cl	-	-	-	-	-	-
Cc1c(C2=CCN(S(=O)(=O)c3ccc(CC(C)C)cc3)CC2)c2ccccc2n1CC(=O)N1CCCC1	37.8	.	.	.	-	-
COc1ccc(-c2cc(C(F)(F)F)c(C#N)c(SCC(=O)Nc3ccccc3F)n2)cc1	-	.	.	.	-	-
Cc1ccc(S(=O)(=O)N2CCN(Cc3ccccn3)CC2)cc1	-	-	?	-	-	-
CCC(=O)Nc1nc(-c2ccc3c(c2)CC(C)N3S(C)(=O)=O)cs1 (configuration not stated)	-	-	-	-	-	-
COc1ccc(-c2nc3cc(NC(=O)COc4ccc(F)cc4)ccc3o2)cc1	-	.	.	.	-	-
O=C(Nc1ccc(F)cc1)c1cccc(N2C(=O)C3C4C=CC(C5CC45)C3C2=O)c1 (configuration not stated)	-	-	-	-	-	-38
Fc1ccc(C2CCNCC2COc2ccc3c(c2)OCO3)cc1 (configuration not stated)	38.2	-	-	.	-	-
O=C(c1ccccc1F)c1cc2c(cc1[N+](=O)[O-])OCCO2	-	-	-	-	-	-
COc1ccc(Cn2c(=O)c3oc4ccccc4c3n(Cc3ccc(F)cc3)c2=O)cc1	-	.	.	.	-	-
SMILES	D1 agonist	USP2a inh	Eya2 phos inh	GALK inhibitor	D1 PAM	D1 antag
COc1cccc(-c2cc(C(=O)NCCc3ccc(C)cc3)[nH]n2)c1	-	.	.	.	-	-70
O=C1CCN2C=Nc3cccc4ccc1c2c34	170	?	?	-	-	-
CCOc1ccc2[nH]c3c(N4CCc5ccccc5C4)ncnc3c2c1	-	-	-	-	-	-
Cc1ccc(OCCn2c(Br)nc3c2c(=O)n(C)c(=O)n3C)cc1	-	-	-	-	-	-32.6
Cc1cc(C)c(S(=O)(=O)NCc2ccc3c(c2)cc(C)n3C)c(C)c1	-	-	-	-	-	-37.0
O=C(NCCS(=O)(=O)NCc1ccccc1)c1ccccc1	-	-	-	.	-	-
C=CCn1c(SCc2ccccc2Cl)nnc1-c1sc2nc(C)cc(C)c2c1N	-	-	-	-	-	-
Cc1ccc(-c2csc(NC(=O)/C=C/c3cccs3)n2)cc1C	-	-	-	-	-	-78.8
O=C(CN1CCC(n2nnc3cc(F)ccc32)CC1)NC1CC1	-	-	-	-	-	-49
COc1cccc2cc(-c3nnc(Nc4ccccc4C)s3)c(=O)oc12	-	.	.	.	-	-
CCn1c(=O)cc(SCC(=O)NCc2cccnc2)c2ccccc21	-	-	-	-	-	-40
Oc1cccc(/C=N/N2CCN(c3ccccn3)CC2)c1	-	-	-	-	-	-
Cc1ccn2c(=O)cc(COc3ccc(NC(=O)COc4ccc(C)c(C)c4)cc3)nc2c1	-	.	.	.	-	-
COc1ccc(CN2CCN(C(=O)c3cccnc3)CC2)cc1Br	-	-	-	-	-	-34.2
COc1cc(OC)c2c(-c3ccccc3)cc(=O)oc2c1C(CC(=O)N1CCN(c2ccccc2)CC1)c1ccc2c(c1)OCO2 (configuration not stated)	-	-	-	-	-	-
CC(=O)N1CCc2cc(S(=O)(=O)NC(CC(C)C)C(=O)NCCc3ccc(C)cc3)ccc21 (configuration not stated)	-	.	.	.	-	-
CN(C)CCN(Cc1ccccc1)c1ccccn1	-	-	-	-	-	-31!
O=C1C=C(c2ccc3c(c2)oc2ccccc23)C[C@@H](c2ccc3c(c2)OCO3)C1	-	-	-	.	-	-33
COc1ccc(/C=N/Nc2ccccc2C(=O)O)cc1Cn1cc([N+](=O)[O-])cn1	-	-	-	-	-	-32
Fc1cc(F)c(C2SCCN2C(=S)Nc2cccc(C(F)(F)F)c2)c(F)c1 (configuration not stated)	77.4	-	-	-	-	-
CCCCS(=O)(=O)c1oc(-c2cccs2)nc1S(=O)(=O)c1ccc(F)cc1	81.1	.	.	.	-	-
COc1ccc(S(=O)(=O)NCCS(=O)(=O)N2CCN(c3ccccc3)CC2)cc1OC	-	.	.	.	-	-
Fc1cccc(CSc2ncnc3c2oc2ccccc23)c1	-	-	-	-	-	-92.6
Clc1ccc(CSc2ccc(-c3cccs3)nn2)cc1	-	.	.	.	-	-
Cc1c(O)ccc2cc(S(=O)(=O)c3ccccc3)c(=O)oc12	32	-	-	-	-	-
C=C[C@@H]1c2ccccc2N(S(=O)(=O)c2ccc(C)cc2)[C@H](c2ccc(C(F)(F)F)cc2)C1(C#N)C#N	-	-	-	.	-	-32
Cc1cccc(NC(=O)NCCOCCn2c(=O)oc3ccccc32)c1C	-	.	.	.	-	-
Cc1ccc(Nc2cc(-n3cccn3)ncn2)c(C)c1	-	-	-	-	-	-
